Data as given in PubChem BioAssay (Tox21).
Several values for one entry are separate records, joined by “and”; a condition that tells them apart may be missing. Equal values may be shown once. Results filed as inconclusive are left out. Unmarked numbers belong to inactive results. Activity calls are given as the source filed them. Calls follow the shape of the dose curve; as a rule, active = well fitted cell-killing curve with a large enough effect in the repeat runs; inconclusive = weak or mixed curves, or effect the other way; inactive = no such curve, though single readings can be large or run the other way.

assay: qHTS assay for identifying genotoxic compounds that show differential cytotoxicity against isogenic chicken DT40 cell lines with known DNA damage response pathways - Rev3 mutant cell line (AID 743014); settings: chicken DT40 Rev3-/- viability, CellTiter-Glo, 40 h; series mostly up to 68.4 µM; activity, negative = cytotoxicity: at the top concentration; also: nearly all actives have a fitted effect of over 55% in size
Excerpt: National Center for Advancing Translational Sciences [NCATS]
NIH Chemical Genomics Center [NCGC]
U.S. Environmental Protection Agency [EPA]
National Institutes of Environmental Health Sciences [NIEHS]
National Toxicology Program [NTP]
U.S. Food and Drug Administration [FDA]
DNA repair pathways play a critical role in cellular homeostasis by repairing DNA damage induced by endogenous processes and xenobiotics. Isogenic chicken DT40 cell lines deficient in different DNA repair pathways can be used to identify genotoxic compounds and aid in characterizing the nature of the DNA damage induced. Two DNA repair-deficient cell lines with disrupted genes, Rad54/Ku70 or Rev3, were used to screen the Tox21 10K compound library. Possible genotoxicity was based on the presence of a significant increase in cytotoxicity in one or more of the DNA repair-deficient cell lines compared to that observed in the parental DNA repair-proficient cell line. CellTiter Glo viability assay (Promega, Madison, WI) was used to measure cell viability in these cells after compound treatment. This assay includes the data from the Rev3 mutant cell line.
Tox21 Assay Protocol Summary:
300 DT40 mutant cells in 5 uL/well were dispensed into white, solid-bottom 1536-well plates using a Multidrop Combi (ThermoFisher Scientific, Waltham, MA) dispenser. After the assay plates were incubated at 37 C/5% CO2 for approximately 0.5 hour, 23 nL of compounds dissolved in DMSO, positive controls or DMSO only was transferred into the assay plate by a pintool work station (Kalypsys, San Diego, CA). The assay plates were incubated at 37 C/5% CO2 for 40 hours. After 5 uL per well of CellTiter-Glo reagent was added into each well of the assay plates, the plates were incubated for 30 min at room temperature and the luminescence intensity of the plates was measured using a ViewLux (PerkinElmer, Shelton, CT) plate reader.
% is scaled to controls: 0 for no effect and ±100 for the full control effect; potency is read from the fitted curve at half-maximal effect.

Row | Compound | activity, negative = cytotoxicity | Potency
1 | CN(CCO)CCO | -3.31% [at 95 µM] | –
2 | CCC1(CC)C(=O)C=CNC1=O | 13.3% | –
3 | CCOC(=O)C(Cl)Cc1cc(-n2nc(C)n(C(F)F)c2=O)c(F)cc1Cl (stereo not given) | – | 61.1 µM (active)
4 | CC(=O)OCC1=C(C(=O)O)N2C(=O)[C@@H](N)[C@H]2SC1 | 10% [at 31.4 µM] | –
5 | NNCc1ccccc1 | 6.34% [at 95 µM] | –
6 | COC(=O)[C@@H](N)CCCN/C(N)=N/[N+](=O)[O-] | 13.6% | –
7 | NC(=O)CS(=O)C(c1ccccc1)c1ccccc1 (stereo not given) | 0.226% | –
8 | CC1N=C(N)OC1c1ccccc1 (stereo not given) | 5.77% | –
9 | C[N+]1(C)CCCCC1 | -8.34% | –
10 | COc1cccc([C@@]2(O)CCCC[C@@H]2CN(C)C)c1 | 14.6% | –
11 | CCC1(c2cccc(O)c2)CCCCN(C)C1 (stereo not given) | 1.02% [at 31.4 µM] | –
12 | COP(=O)(OC)O/C(C)=C/C(=O)N(C)C | -24.4% [at 95 µM] | –
13 | CCCC[N+](=O)[O-] | 1.16% | –
14 | CCOP(=S)(OCC)Oc1ccc(Cl)cc1Cl | -13.8% | –
15 | COc1ccc(CN2CCNCC2)c(OC)c1OC | 4.95% [at 31.4 µM] | –
16 | CN(C)C(=O)Oc1cc(OC(=O)N(C)C)cc(C(O)CNC(C)(C)C)c1 (stereo not given) | 10.6% [at 31.4 µM] | –
17 | OP(O)c1ccccc1 | 13.1% [at 95 µM] | –
18 | ClC1=C(Cl)C2(Cl)C(CBr)CC1(Cl)C2(Cl)Cl (stereo not given) | – | 27.3 µM (active)
19 | C=C(Cl)CCl | 5.47% | –
20 | N#CN | – | inactive

Row | Compound | activity, negative = cytotoxicity | Potency
21 | CCCC(C)C1(CC)C(=O)N=C(S)NC1=O (stereo not given) | -4.72% | –
22 | NC(=O)OCCCc1ccccc1 | – | 11.9 µM (active)
23 | c1ccc2c(c1)CCNC2 | 0.267% [at 95 µM] | –
24 | CCNc1nc(Cl)nc(NC(C)(C)C)n1 | -23.4% | –
25 | O=C(O)CBr | -13.1% | –
26 | ClCCCCl | -0.184% [at 95 µM] | –
27 | CCN[C@H](C)Cc1cccc(C(F)(F)F)c1 | – | 30.5 µM (active)
28 | Cl/C=C/CCl | 1.52% [at 95 µM] | –
29 | C[C@H](CN1CCOCC1)C(C(=O)N1CCCC1)(c1ccccc1)c1ccccc1 | – | 37.3 µM (active)
30 | ClCC1CO1 (stereo not given) | – | inactive
31 | CCOC(=O)CCl | 0.498% | –
32 | CCCCCCC(=O)CCCCCC/C=C/C[C@@H](O)[C@H](O)[C@@](N)(CO)C(=O)O | – | 21.1 nM (active) and 11.9 nM (active)
33 | CCN(CC)CCOC(=O)C(O)(c1ccccc1)c1ccccc1 | 12.8% | –
34 | CC(Cl)(Cl)Cl | 7.06% | –
35 | CCOc1cc(OP(=S)(OC)OC)nc(CC)n1 | 13.4% | –
36 | O=C(O)C(Br)(Br)Br | 14.5% | –
37 | CC[C@@H](CO)NC(=O)[C@@H]1C=C2c3cccc4[nH]cc(c34)C[C@H]2N(C)C1 | -4.6% | –
38 | CN(C)C1CCCCC1 | 2.72% | –
39 | Clc1nc(Cl)nc(Nc2ccccc2Cl)n1 | -8.56% | –
40 | C(COCC1CO1)OCC1CO1 (stereo not given) | – | 1.54 µM (active)
